# Screening results as filed in PubChem.
# Rows were chosen to be rich in hits. Some 1.2% of all compounds tested hit in one or more screens of this group.
# TcdB inh = inhibitors of Clostridioides difficile toxin B glycohydrolase; P18177; TcdB glycohydrolase enzymatic assay, plate reader; inhibition, % at 9.99 µM; actives 0.24% (n = 350,000); in the data active = inhibition above about 10%
# Sa RN4220 lethal = S. aureus RN4220 growth inhibition; OD600, 16 h; inhibition, % (test concentration not listed); actives 0.33% (n = 330,000); in the data active = inhibition above about 85%;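 note: plate controls were untreated cells for no effect and reference antibiotic for full effect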
# ugtP null kill = growth inhibition of S. aureus ugtP deletion strain. S. aureus RN4220 ugtP deletion, OD600 growth, 16 h. AID 1259309. growth inhibition, % (test concentration not listed). actives 0.54% (n = 330,000); in the data active = growth inhibition above about 68%;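 note: plate controls were untreated wells for no effect and antibiotic for full effect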
# PrP 5UTR inh = suppresses PrP 5' UTR mRNA reporter expression. cell-based PrP 5' UTR mRNA reporter, plate reader. inhibition, % (no concentration beside the values). actives 0.35% (n = 340,000); in the data active = inhibition above about 52%; note: 0 = median of the neutral control wells
# PfHsp40 yeast = restores yeast growth despite PfHsp40 toxicity; S. cerevisiae expressing PfHsp40, growth rescue, ATP luminescence; growth rescue, % at 12.5 µM; actives 0.68% (n = 340,000); in the data active = growth rescue above about 28%, passing the limit was not always enough; inconclusive = no clear call, values can overlap the other calls;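 note: yeast W303a lacking pdr1 and pdr3 grown in galactose medium; growth measured after three days at 30 °C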
# The depositor's hits bear a star; ? = inconclusive; / = not tested or not shown.
SMILES,TcdB inh,Sa RN4220 lethal,ugtP null kill,PrP 5UTR inh,PfHsp40 yeast
CN(C)C(=O)C[C@H]1CC[C@@H]2[C@H](COC[C@@H](O)CN2CC2CC2)O1,-2,/,/,/,/
COC(=O)C[C@H]1CC[C@H]2[C@@H](COC[C@@H](O)CN2C(=O)Nc2cccc(F)c2)O1,0,/,/,/,/
COc1ccc(C)cc1Nc1nc(-c2ccccc2O)nc2ccccc12,1,53,91*,-28,0
COC(=O)[C@@]1(Cc2ccc(F)cc2)C2c3cc(C(=O)N4CCCC4)n(CCCNc4ncc(C(F)(F)F)cc4Cl)c3CC2CN1C(=O)c1ccccc1 (stereo partly drawn),/,0,2,/,/
COc1cccc(C(=O)N2N=C(c3cccc(OC)c3)CC2(O)C(F)(F)F)c1 (stereo not drawn),/,32,-2,-16,0
OCC1(CO)COC(c2ccccc2)=N1,0,2,1,-23,0
CC1CCc2c(sc3nc(C4CC4)nc(N4CCN(C(=O)c5ccco5)CC4)c23)C1 (stereo not drawn),/,-14,16,-25,161*
CCOC(=O)C1Oc2ccccc2C(c2ccc(OC)cc2)=C1C(=O)OC (stereo not drawn),2,4,34,7,1
O=c1c2ccccc2nc2c3ccccc3cnn12,0,1,3,-69,2
COc1ccc(-c2sc3ccccc3c2C#Cc2cncn2C)cc1,2,79,97*,-9,414*
CC(=O)OC1C[C@@]2(C)C(CC(O)C3[C@@]4(C)CCC(O)C(C)C4CC[C@@]32C)C1=C(CCC=C(C)C)C(=O)O (stereo partly drawn),/,100*,100*,/,/
Cc1c(CCCC(=O)O)sc(N)c1C(=O)c1cccc(C(F)(F)F)c1,11*,10,-8,-13,0
COc1cc(C=NNc2ncnc3sc4c(c23)CCC4)ccc1O,/,28,50,/,/
Nc1nc(Cl)cc(N2CCC(c3cc(-c4ccc(Cl)cc4)n[nH]3)CC2)n1,3,28,94*,-8,5
CN1CCN(C(=O)C[C@H]2CC[C@@H]3[C@@H](COc4ccc(NC(=O)C5CC5)cc4C(=O)N3C)O2)CC1,0,/,/,/,/
O=C(O)CC/C(=N/Nc1ccc([N+](=O)[O-])cc1)C(=O)O,0,/,/,-20,135*
CCCn1c(=O)c(C(=O)NCc2ccc(OC)c(OC)c2)c(O)c2ccccc21,/,14,9,-30,334*
COc1cc(SC#N)ccc1N=Cc1c(C)[nH]n(-c2ccc(C)cc2C)c1=O,/,-16,-4,-10,38*
O=C(c1cccc(F)c1)N1C[C@H]2[C@@H](c3ccccc31)[C@H](CO)N2C(=O)Cc1ccccc1,-1,/,/,/,/
COC(=O)c1sc(C(C)(C)C)cc1CSc1ccccc1,2,4,84*,-27,-2
O=[N+]([O-])c1ccc(S(=O)(=O)Nc2nc(-c3ccccc3)cs2)cc1,13*,3,-5,-5,0
O=S1(=O)C2CC3C=C[C@@]2(CN1Cc1ccc(Cl)cc1)O3 (stereo partly drawn),/,3,3,/,/
O=C(NC[C@@H]1CC[C@@H]2[C@@H](CN2S(=O)(=O)c2ccccc2[N+](=O)[O-])O1)C1CCCCC1,0,/,/,/,/
CN(C)C1=NC[C@H](Cc2ccccc2)N1CCCCc1ccccc1,-1,/,/,-24,-1
Cc1ccc(S(=O)(=O)N2[C@@H](c3ccccc3)C(C(=O)O)=CC[C@H]2c2ccc(Cl)c(Cl)c2)cc1,-2,/,/,-14,15
SMILES,TcdB inh,Sa RN4220 lethal,ugtP null kill,PrP 5UTR inh,PfHsp40 yeast
O=S(=O)(c1ccc(Cl)cc1)N1CCC2(CC1)OCCN2S(=O)(=O)c1cccs1,2,4,10,-12,55*
CC(=O)Nc1cccc(OCC(=O)Nc2ccc(F)cc2)c1,/,0,2,-19,0
CN(C)c1ccc(-c2ccc([C@H]3[C@@H]4C=CCC[C@@]4(C)C(=O)N3Cc3ccccc3)c(F)c2)cc1,0,/,/,-8,0
O=C1NCCCC1C(=O)NN=Cc1cc([N+](=O)[O-])ccc1O (stereo not drawn),/,90*,87,/,/
COc1ccc(NC(=O)Nc2ccc3c(c2)C(=O)N([C@H](C)CO)C[C@@H](C)[C@H](CN(C)Cc2ccccc2)OCCCC[C@@H](C)O3)cc1,1,/,/,/,/
COc1cccc(NC(=O)N(C)C[C@@H]2Oc3ncc(C4=CCCCC4)cc3C(=O)N([C@H](C)CO)C[C@H]2C)c1,-1,/,/,/,/
COc1cc(NC(=O)c2cc(-c3ccc4c(c3)OCO4)on2)cc(OC)c1OC,-1,6,-12,-16,0
CC1CN=C(Nc2cccc(S(=O)(=O)N(C)C)c2)S1 (stereo not drawn),14*,8,10,-14,0
CCOC(=O)Cc1cc(=O)n(-c2nc3ccccc3s2)[nH]1,/,33,8,-9,140*
COc1ccccc1-c1sc2cc3c(cc2c1C#Cc1cncn1C)OCO3,0,50,90*,-21,246*
NC(=O)C1CCN(C2CC(=O)N(c3ccc(F)c(Cl)c3)C2=O)CC1 (stereo not drawn),/,-1,-1,-10,204*
O=C(O)CN1C(=O)/C(=C\c2ccccc2OCc2ccc(Cl)cc2Cl)SC1=S,1,58,64,15,53*
CCC(C)NC(=O)c1ccc2c(c1)N(Cc1ccccc1)C(=O)CS2 (stereo not drawn),1,4,1,-8,0
COc1cc(-c2nc3ccc4ccccc4c3c3c2CCC3)ccc1O,-1,99*,101*,-13,22
C[C@@H]1CN([C@@H](C)CO)C(=O)c2cc(NC(=O)CCCN(C)C)ccc2O[C@@H](C)CCCCO[C@H]1CN(C)S(=O)(=O)c1ccccc1,0,/,/,/,/
O=C(O)c1ccc(C=NNC(=O)c2cc3ccccc3cc2O)cc1,/,-2,-4,/,/
CCC1CC(C(C)=NNC(N)=O)OC1=O (stereo not drawn),/,3,2,/,/
COc1cc2oc3ccc(C#Cc4ccccn4)cc3c(=O)c2cc1OC,11*,5,-27,-6,-1
CCn1c(SCC(=O)Nc2nc(-c3ccc(C)cc3)cs2)nnc1-c1ccccc1O,/,-8,37,-21,86*
COC(=O)c1sc(-c2ccc(Cl)cc2)cc1NC(=O)CSCC(=O)O,-1,18,-9,-13,1
C=CCn1c(SCC(=O)N2CC(=O)Nc3ccccc32)nc2scc(-c3ccccc3)c2c1=O,16*,-3,-1,-1,0
CCCCCCCN1C(N(C)C)=NC[C@@H]1Cc1ccccc1,13*,-10,-3,-16,2
CC1(C)S[C@@H]2[C@H](NC(=O)[C@H](N)c3ccccc3)C(=O)N2[C@H]1C(=O)O,0,/,/,-22,1
CCNC(=S)Nc1cc(-c2ccc(Cl)cc2)[nH]n1,2,10,10,-14,122*
COc1cnc(-c2ccccn2)nc1Sc1ccccc1,0,8,7,-16,268*
COCC(=O)Nc1ccc2c(c1)C(=O)N(C)C[C@@H](OC)[C@@H](C)CN(Cc1cc(F)ccc1F)[C@H](C)CO2,-1,/,/,/,/
Cc1cc(C)nc(N=C(NC(=O)C(C)(C)C)Nc2ccccc2)n1,/,1,0,/,/
COC(=O)c1ccc2c(c1O)C(=O)c1ccccc1C2=O,/,97*,97*,-24,342*
O=C1C(=Cc2cccnc2)Cc2ccc(Cl)cc21,/,0,-2,/,/
